Results filed as inconclusive are left out. Active and inactive are the calls of the source. Calls follow the shape of the dose curve; as a rule, active = well fitted inhibition curve with a large enough effect; inconclusive = small, poorly fitted or top-dose-only effect; inactive = flat fitted curve, though single readings scatter.
What follows are compounds tested on CRL-7250 (assay: qHTS assay to identify novel small-molecules to repurpose for Merkel cell carcinoma treatment (AID 1296009; also: nearly all actives have a fitted effect of over 60% in size)). Settings: MCC and control cell lines, CellTiter-Glo viability, 72 h; series mostly up to 92 µM; activity change, negative = cytotoxicity: at the top concentration.
Outline: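 Cells exposed to NPC (8-point) and MIPE (11-point) compound dilutions for 72 hr at 37 degree celsius; viability read by CellTiter-Glo luminescence, normalized to no-cell and DMSO in-plate controls.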

Compound | outcome
Cc1cc(-c2ncc(-c3cccnc3)cc2/C=C/c2ccccc2)cnc1-c1cccnc1 | inactive
CC1(C)NC2N(C1=O)c1ccccc1C2(O)CC(C(=O)O)n1cnc2ccccc2c1=O (stereo not given) | inactive [at 17.4 µM]
COc1cccc(-c2ccc([C@@H](Oc3cc(-c4ccc(C[C@H](N)C(=O)O)cc4)nc(N)n3)C(F)(F)F)cc2)c1 | inactive
COc1cc(/C=C/C(=O)O)ccc1O[C@@H]1O[C@H](CO)[C@@H](O)[C@H](O)[C@H]1O[C@@H]1OC[C@](O)(CO)[C@H]1O | inactive [at 17.4 µM]
C[C@H]1CCN2C[C@]34C[C@@]5(C(=O)Nc6c5ccc5c6OC=CC(C)(C)O5)C(C)(C)C3C[C@]12C(=O)N4C (stereo not given in full) | inactive [at 17.4 µM]
O=c1[nH]ccc2nc(-c3ccc(CN4CCC(c5nc(-c6ccccn6)n[nH]5)CC4)cc3)c(-c3ccccc3)cc12 | inactive
COC(=O)C(CC1(O)c2ccccc2N2C(=O)C(CC(C)C)NC21)n1cnc2ccccc2c1=O (stereo not given) | inactive [at 17.4 µM]
Cc1cccc(NC(=O)CN2CCC(c3ccccn3)CC2)c1 | inactive
CCC(COC)n1nnc2c(Nc3ccc(OC)cc3C)nc(C)cc21 (stereo not given) | inactive
COc1ccc(C)c2sc(NC(=O)c3ccncc3)nc12 | inactive
COCC1OC(OC(C)(C)C2CCC3(C)C=C(C4CCC5C4(C)CC(O)C4OC(C(C)(C)O)CCC45C)CCC3O2)C(NC(C)=O)C(O)C1O (stereo not given) | inactive [at 17.4 µM]
C/C(=C\CCC(C)CCO)C(=O)O[C@@H]1[C@@H](O)[C@H](OC2OC=C(C(=O)O)C3CCC(C)(O)C23)O[C@H](CO)[C@H]1O (stereo not given in full) | inactive [at 17.4 µM]
O=C1COc2nccc(-c3ccccc3F)c2CN1Cc1cc(C(F)(F)F)cc(C(F)(F)F)c1 | inactive
Cc1c(C)c(NCC(=O)N(C)C2CCN(Cc3ccc(C(N)=O)cc3)CC2)c(C)c(C)c1N | inactive
CC(C)(Oc1ccc(-c2nc3cc(Cl)ccc3s2)cc1)C(=O)O | inactive
C=CC1(C)C=C2C(=O)CC3C(C)(C)CCCC3(C(=O)O)C2(O)CC1 (stereo not given) | inactive
C=C(C)[C@@H]1CC[C@]2(C)CC[C@]3(C)C(CCC4[C@@]5(C)CC[C@H](O)C(C)(C)C5CC[C@]43C)C12 (stereo not given in full) | inactive [at 17.4 µM]
C=C[C@H]1C(O[C@@H]2O[C@H](CO)[C@@H](O)[C@H](O)[C@H]2O)OC=C2C(=O)N3CCc4c([nH]c5ccccc45)C3CC21 (stereo not given in full) | inactive [at 17.4 µM]
Cc1cc(Cn2cnc3c2CC(C(=O)O)N(C(=O)C(c2ccccc2)c2ccccc2)C3)ccc1N(C)C (stereo not given) | inactive
CC(C)(OC1OC(CO)C(O)C(O)C1O)C1CCC(O)(CO)C2CC(=O)C(C)(O)C2C1 (stereo not given) | inactive [at 17.4 µM]
CN(Cc1ccc(C(=O)O)cc1)c1ccc(OCc2c(-c3c(Cl)cccc3Cl)noc2C2CC2)nc1C(F)(F)F | inactive
C=CC(C)(O)CC/C=C(/C)C(=O)OC1C(OC2OCC(OC3OC(CO)C(O)C(O)C3O)C(OC3OCC(O)C(OC4OC(C)C(O)C(O)C4O)C3O)C2O)COC(OC(=O)C23CCC(C)(C)CC2C2=CCC4C5(C)CCC(OC6OC(CO)C(OC7OC(CO)C(O)C(OC8OCC(O)C(O)C8O)C7O)C(O)C6O)C(C)(C)C5CCC4(C)C2(C)CC3O)C1O (stereo not given) | inactive [at 4.96 µM]
COc1ccc(OC)c(C2C(C#N)=C(N)Oc3n[nH]c(-c4ccc5ccccc5c4)c32)c1 (stereo not given) | inactive
OC[C@H]1O[C@@H](OC[C@H]2O[C@@H](OCc3ccccc3)[C@H](O)[C@@H](O)[C@@H]2O)[C@H](O)[C@@H](O)[C@@H]1O | inactive [at 17.4 µM]
O=S(=O)(Nc1cc(Cl)c(Oc2cnc3ccccc3c2)c(Cl)c1)c1ccc(Cl)cc1Cl | inactive
CC(=O)OC[C@@]12[C@H](O)C[C@]3(C)C(=CCC4[C@@]5(C)CC[C@H](O[C@@H]6O[C@H](C(=O)O)[C@@H](O[C@@H]7O[C@H](CO)[C@@H](O)[C@H](O)[C@H]7O)[C@H](O)[C@H]6O[C@@H]6O[C@H](CO)[C@@H](O)[C@H](O)[C@H]6O)[C@](C)(CO)C5CC[C@]43C)[C@@H]1CC(C)(C)[C@@H](OC(C)=O)[C@@H]2O (stereo not given in full) | inactive [at 9.27 µM]
COc1cc(O)cc(C)c1C(=O)OC1C(CO)OC(n2ccc(=O)[nH]c2=O)C1OC(C)=O (stereo not given) | inactive [at 17.4 µM]
CC1CCC2C(C)(C)C(O)CCC2(C)C12Cc1c(O)cc3c(c1O2)CN(C(CCCN=C(N)N)C(=O)O)C3=O (stereo not given) | inactive [at 17.4 µM]
CC1=CC(=O)CC(C)(C)C1CCC(C)O[C@@H]1O[C@H](CO)[C@@H](O)[C@H](O)[C@H]1O (stereo not given in full) | inactive
O=C(c1ccc(C#Cc2cccc(F)c2)cn1)N1CC2CC2C1 (stereo not given) | inactive

— PubChem BioAssay (NCATS)
